# Among all 310,000 compounds or so, about 3,300 (1.1%) were called active.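 Rule for the calls: active = B-score under library mean minus 3 SD, initial fluorescence not abnormally high, positive integrated signal ratio; inactive = the rest.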 Only a selection was taken, and actives are over-represented in it overall.
# Target: Short transient receptor potential channel 6 (Mus musculus) (UniProt Q61143)
# Assay: mouse TRPC6 channel inhibitors, primary screen, cell-based, HEK293, membrane potential dye (AID 2553);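 for B-score: B-score derived from integrated fluorescence ratio over the kinetic read; more negative B-score means stronger inhibition of depolarization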
# Settings: ACh-evoked depolarization, at 10 µM; hits give low values
# Short transient receptor potential channel 6 (Mus musculus), sequence (Q61143 whole entry, looked up): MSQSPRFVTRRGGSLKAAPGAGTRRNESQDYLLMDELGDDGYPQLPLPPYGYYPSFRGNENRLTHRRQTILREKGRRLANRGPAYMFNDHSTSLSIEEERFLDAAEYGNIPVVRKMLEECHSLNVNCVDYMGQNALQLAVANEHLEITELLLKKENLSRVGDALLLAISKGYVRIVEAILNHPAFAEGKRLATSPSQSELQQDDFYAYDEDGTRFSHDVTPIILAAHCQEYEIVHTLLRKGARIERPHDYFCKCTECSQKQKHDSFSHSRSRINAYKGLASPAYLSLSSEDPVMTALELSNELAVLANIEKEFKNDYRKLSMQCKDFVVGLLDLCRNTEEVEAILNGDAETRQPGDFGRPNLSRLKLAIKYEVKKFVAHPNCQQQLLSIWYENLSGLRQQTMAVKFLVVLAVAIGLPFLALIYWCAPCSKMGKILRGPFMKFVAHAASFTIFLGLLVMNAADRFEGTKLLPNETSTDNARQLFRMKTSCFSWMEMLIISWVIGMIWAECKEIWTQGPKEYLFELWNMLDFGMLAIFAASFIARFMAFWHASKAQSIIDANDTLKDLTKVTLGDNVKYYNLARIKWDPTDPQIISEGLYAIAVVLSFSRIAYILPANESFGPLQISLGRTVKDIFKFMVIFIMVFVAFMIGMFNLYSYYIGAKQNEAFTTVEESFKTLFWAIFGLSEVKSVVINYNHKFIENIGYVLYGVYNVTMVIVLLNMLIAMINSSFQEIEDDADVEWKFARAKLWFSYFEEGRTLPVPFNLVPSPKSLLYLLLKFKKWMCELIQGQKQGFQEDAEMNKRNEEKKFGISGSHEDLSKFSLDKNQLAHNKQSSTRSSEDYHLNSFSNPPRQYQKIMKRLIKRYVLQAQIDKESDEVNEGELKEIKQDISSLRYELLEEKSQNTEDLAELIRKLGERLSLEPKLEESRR
row,SMILES,B-score
1,C/C(=N\NC(=O)C1(C)CC1(Br)Br)c1ccc(C)cc1C (configuration not stated),inactive
2,Cc1ccccc1-n1nnnc1SCCCC(=O)c1ccc(F)cc1,inactive
3,COc1ccc(Br)cc1/C=N/Nc1ccc(Cl)c(C(=O)O)c1,inactive
4,CCc1ccc(OCC(=O)N(Cc2ccccc2)C2CCS(=O)(=O)C2)cc1 (configuration not stated),-6.07 (active)
5,O=C(O)CCCCCNc1ncnc2ccc(Br)cc12,inactive
6,CCOC(=O)C1=C(CSc2nnnn2C)N(C)C(=O)NC1c1ccccc1 (configuration not stated),inactive
7,Oc1ccccc1-c1cc(-c2ccc(Cl)cc2)n[nH]1,inactive
8,COc1ccc(NC(=O)CN(C)C(=O)c2ccc(NC3CC3)c([N+](=O)[O-])c2)cc1,inactive
9,Cc1ccc(NC2CCCN(C(=O)CCC3(C)CC3)C2)cc1C (configuration not stated),-5.8 (active)
10,CC1CC(C)CN(CC(=O)N2c3ccccc3CCc3ccccc32)C1 (configuration not stated),inactive
11,CCNC(=O)Nc1ccc(S(=O)(=O)Nc2cnc(C)nc2C)cc1,inactive
12,CCCCCOc1ccc(CSC2=NCCN2)cc1[N+](=O)[O-],-7.13 (active)
13,CC(=O)NS(=O)(=O)c1ccc(N/C(N)=N/c2nc(C)cc(C)n2)cc1,inactive
14,Nc1ccc(C(=O)N2CCN(S(=O)(=O)c3ccc(Cl)cc3)CC2)cc1[N+](=O)[O-],-5.95 (active)
15,Cc1nnc(SCc2ccc(C(=O)c3ccc(Cl)cc3)o2)n1-c1ccccc1,-6.02 (active)
16,CCN1CCC2(CCN(Cc3cn[nH]c3-c3ccc(OC)c(F)c3)C2)C1 (configuration not stated),inactive
17,NNC(=O)C1CCCn2c1nc1sc3c(c1c2=O)CCCC3 (configuration not stated),inactive
18,O=C(Nc1ccccc1-c1nc2ccccc2[nH]c1=O)c1cccs1,inactive
19,Cc1cc(NC(=O)C(C)SCC(=O)Nc2ccccc2N2CCCCC2)no1 (configuration not stated),inactive
20,Cc1c(CCOC(=O)CC23CC4CC(CC(C)(C4)C2)C3)sc[n+]1Cc1ccc([N+](=O)[O-])cc1,-5.88 (active)
21,Cc1cc(Cl)ccc1C(=O)C1CCCN(C(=O)c2nonc2C)C1 (configuration not stated),inactive
22,Cc1ccc(OCCOc2cccc(/C=N/NC(N)=O)c2)cc1,inactive
23,C=CCSC(CC)(CC)C(N)=O,inactive
24,COC(=O)c1cc(-c2cccs2)nc2ccccc12,inactive
25,COc1ccccc1Oc1ccc(N2CC(C(=O)OCC(=O)c3ccc(F)cc3)CC2=O)cc1 (configuration not stated),inactive
26,COCCNc1ccc(-c2n[nH]c(=O)c3ccccc23)cc1[N+](=O)[O-],inactive
27,O=C1C2N=NN(CC(=O)N3N=C(c4cccc5ccccc45)CC3c3ccccc3)C2C(=O)N1c1ccccc1 (configuration not stated),inactive
